# Compound activity from PubChem BioAssay.
# A selection: hits, their analogues and other compounds. The true share with any hit is near 18%.
# IL-1B inflam inh: blocks inflammasome-driven IL-1 beta release; THP-1 LPS/ATP IL-1B secretion, AlphaLISA, 16 h; stronger effect = lower value; AID 743279; activity change, % at 57.5 µM; 360,000 compounds, 4.7% hits; in the data active means activity change below about -50%; inconclusive means mostly about -30% to -49%; further: on the % scale 0 is the no-effect control and ±100 the full control effect
#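 Secreted IL-1B measured by AlphaLISA bead assay after 16 h compound exposure of THP-1 cells; compounds (final up to 57.5 uM) added 1 h before LPS (250 ng/mL) and ATP (1.25 mM) stimulation; lower signal means less secretion.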
# TDP1 inh: blocks human tyrosyl-DNA phosphodiesterase 1. recombinant TDP1, AlphaScreen DNA substrate cleavage. Q9NUW8. 350,000 compounds, 0.28% hits. Potency, µM (series often up to 130 µM), for inactives: at the top dose activity change, negative = inhibition, usual class: inhibitors; further: potency means the concentration at half of the fitted maximal effect; on the % scale 0 is the no-effect control and ±100 the full control effect; nearly all actives have a fitted effect of over 40% in size
# Target sequence (Q9NUW8 whole entry, looked up): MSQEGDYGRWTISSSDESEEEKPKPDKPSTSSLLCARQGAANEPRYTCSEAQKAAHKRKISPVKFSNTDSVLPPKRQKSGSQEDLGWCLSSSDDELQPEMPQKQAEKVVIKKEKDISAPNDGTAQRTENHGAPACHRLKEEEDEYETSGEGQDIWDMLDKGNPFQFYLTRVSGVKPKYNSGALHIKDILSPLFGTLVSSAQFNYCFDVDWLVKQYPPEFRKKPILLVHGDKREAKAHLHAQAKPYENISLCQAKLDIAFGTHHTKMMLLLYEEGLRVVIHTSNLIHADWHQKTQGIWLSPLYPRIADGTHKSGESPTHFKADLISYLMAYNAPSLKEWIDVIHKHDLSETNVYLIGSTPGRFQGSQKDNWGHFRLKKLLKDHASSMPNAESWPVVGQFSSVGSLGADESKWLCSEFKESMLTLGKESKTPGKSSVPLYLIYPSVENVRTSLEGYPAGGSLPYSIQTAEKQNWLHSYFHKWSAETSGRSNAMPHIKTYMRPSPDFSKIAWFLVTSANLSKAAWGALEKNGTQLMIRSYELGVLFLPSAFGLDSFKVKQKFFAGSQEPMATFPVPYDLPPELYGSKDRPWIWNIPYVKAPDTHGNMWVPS
#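 Compounds were preincubated with Tdp1 (1 nM final) for 15 min at room temperature before substrate (15 nM final) started a 5 min reaction; beads (10 ug/ml final) were then added for 10 min before AlphaScreen detection.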
# TDP1 cell CPT: growth inhibition of DT40 Tdp1-/-;hTDP1 cells with camptothecin (screen for TDP1 inhibitors); chicken DT40 Tdp1-/-;hTDP1 cells + 20 nM CPT, ATP luminescence, 48 h; Potency, µM (top dose mostly 46.2 µM), without a hit: at the top dose activity change, negative = growth inhibition, actives largely listed as inhibitors; 420,000 compounds, 12% hits; AID 686979; further: potency means the concentration at half of the fitted maximal effect; on the % scale 0 is the no-effect control and ±100 the full control effect; nearly all actives have a fitted effect of over 55% in size
#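 Chicken DT40 Tdp1-/- cells stably complemented with human TDP1 were seeded at 400 cells/well in medium containing 20 nM camptothecin, exposed to pin-transferred compounds, and grown at 37 °C for at least 48 hr. Viability was read as ATP luminescence.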
# HepG2 tox-1: kills HepG2 cells in TGF-b inhibitor counter-screen; HepG2 CAGA-GFP viability, ATP luminescence, 18 h; Potency, µM (series often up to 46.1 µM), for inactives: at the top dose activity change, negative = cytotoxicity, hits mostly cytotoxic; 410,000 compounds, 0.76% hits; AID 588856; further: potency means the concentration at half of the fitted maximal effect
#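 CellTiter-Glo luminescence gave cytotoxicity after 18 hours at 37 degrees C. The cells were HepG2 CAGA-GFP in 1% FBS DMEM, stimulated with 500 pg/mL TGF-beta after compound addition. %Activity was normalised to no-cell wells (complete cell-killing) and DMSO (no toxicity), and curves were fitted and classified.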
# DT40 TDP1 no CPT: qHTS for Inhibitors of human tyrosyl-DNA phosphodiesterase 1 (TDP1): qHTS in cells in absence of CPT; DT40 Tdp1-/- hTDP1 cells, no CPT, ATP luminescence, 48 h; Potency, µM (titrated, usually from 46.2 µM), without a hit: top-dose activity change, negative = growth inhibition, most hits filed as inhibitors; 420,000 compounds, 15% hits; AID 686978, 2013; further: potency means the concentration at half of the fitted maximal effect; on the % scale 0 is the no-effect control and ±100 the full control effect; nearly all actives have a fitted effect of over 55% in size
#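 Readout: luminescence from CellTiter-Glo after 30 min in the dark at RT. Cells: DT40 Tdp1-/- with stable hTDP1, 400/well. Exposure: compounds alone, ≥48 hr, 37 °C.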
# TGFb SMAD3 inh: TGF-b pathway inhibition; HepG2 CAGA-GFP TGF-b/SMAD3 reporter, GFP fluorescence, 18 h; TGF-beta stimulated, 500 pg/mL final; Potency, µM (titrated, usually from 46.1 µM), without a hit: at the top dose activity, negative = inhibition, hits mostly inhibitors; 410,000 compounds, 1.2% hits; AID 588855; further: potency means the concentration at half of the fitted maximal effect; on the % scale 0 is the no-effect control and ±100 the full control effect; nearly all actives have a fitted effect of over 65% in size
#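 Smad-responsive CAGA-GFP expression was quantified in HEPG2 cells exposed to compounds and 500 pg/mL final TGF-beta for 18 h at 37 degrees C; unstimulated wells defined full inhibition.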
# TGFb CAGA inh: confirmation of TGF-b signaling inhibitors in HepG2 reporter cells; shares compounds with TGFb SMAD3 inh; HepG2 CAGA-GFP TGF-b reporter, GFP fluorescence, 18 h; cells stimulated with TGF-beta, 500 pg/mL; Potency, µM (series often up to 46.1 µM), for inactives: top-dose activity, negative = inhibition, usual class: inhibitors; 1,600 compounds, 63% hits; further: potency means the concentration at half of the fitted maximal effect; on the % scale 0 is the no-effect control and ±100 the full control effect; nearly all actives have a fitted effect of over 65% in size
# HepG2 tox-2: toxic to HepG2 cells in TGF-b counterscreen; shares compounds with TGFb SMAD3 inh; HepG2 CAGA-GFP viability, ATP luminescence, 18 h; cells stimulated with TGF-beta, 500 pg/mL; Potency, µM (highest dose often 46.1 µM), without a hit: at the highest dose activity, negative = cytotoxicity, hits mostly inhibitors; 1,600 compounds, 27% hits; further: potency means the concentration at half of the fitted maximal effect; on the % scale 0 is the no-effect control and ±100 the full control effect; nearly all actives have a fitted effect of over 70% in size
# TGFb CCL64 inh: TGF-b inhibition, CCL64 orthogonal assay. 1,600 compounds, 41% hits. shares compounds with TGFb SMAD3 inh. Potency, µM (highest dose often 46.1 µM), without a hit: at the highest dose activity, negative = inhibition, usual class: inhibitors. CCL64 CAGA-GFP reporter, TGF-b stimulated, GFP fluorescence, 18 h; further: potency means the concentration at half of the fitted maximal effect; nearly all actives have a fitted effect of over 65% in size
# COP TGFb inh: blocks TGF-b signaling in HepG2 COP reporter | shares compounds with TGFb SMAD3 inh | HepG2 COP-GFP TGF-b reporter, GFP fluorescence, 18 h; cells stimulated by added recombinant TGF-beta | Potency, µM (doses to about 46.1 µM), inactives show at the top dose activity, negative = inhibition, actives largely listed as inhibitors | 1,600 compounds, 3% hits; further: potency means the concentration at half of the fitted maximal effect; nearly all actives have a fitted effect of over 70% in size
# An asterisk follows results filed as active; i = inactive; u = inconclusive; x = not tested or not shown; [ ] = another dose, or the depositor's remark. Unless noted, the call rests on the fitted dose curve; in most records, active means well fitted curve in the direction sought with a large enough effect; inconclusive means small, poorly fitted or top-dose-only effect, or another doubt; inactive means no such curve, though single readings can be large; an effect the other way counts as inactive or inconclusive.
SMILES,IL-1B inflam inh,TDP1 inh,TDP1 cell CPT,HepG2 tox-1,DT40 TDP1 no CPT,TGFb SMAD3 inh,TGFb CAGA inh,HepG2 tox-2,TGFb CCL64 inh,COP TGFb inh
O=C(NC1CC2CCC(C1)N2Cc1ccccc1)c1ccccc1Cl (centres undefined),-29,x,-14%,-3%,0%,-4%,x,x,x,x
CSc1nnc(CNC(=O)c2cccc3ccccc23)n1-c1ccccc1C,x,x,20%,x,1%,x,x,x,x,x
CC(C)CCCCCCCCCCCCC(=O)NCC(=O)NC1C(C)OC(Nc2ncnc3nc[nH]c23)C(O)C1O (centres undefined),-93*,x,0.021µM*,-25%,0.033µM*,0.35µM*,1µM*,u,0.52µM*,-29%
CCOc1ccc(CN(C)C(=O)CCNC(=O)c2ccco2)cc1,-5,1%[56.1 µM],-7%,-1%,-3%,2%,x,x,x,x
Oc1ccc(C[C@H]2CN([C@@H](Cc3ccc(O)cc3)CN3CCC[C@@H]3CN3C(=S)NC[C@@H]3Cc3ccccc3)C(=S)N2CC2CCCCCC2)cc1,-51*,x,16µM*,-45%,23µM*,10µM*,23µM*,u,8.2µM*,67%
CCOC(=O)N(C)c1c(CC)nc2c(OCc3ccc(C(F)(F)F)cc3)cccn12,-9,x,u,-12%,13µM*,u,u,-19%,4%,0%
CCCCc1ccc(NC(=O)CN(C)CC(=O)Nc2ccccc2Cl)cc1,-74*,x,u,-33%,23µM*,22µM*,u,3%,u,1%
Cc1cc(C)n(CC(O)CN(c2ccccc2)S(=O)(=O)c2ccccc2)n1 (centres undefined),3,2%,-8%,2%,u,3%,x,x,x,x
C[C@H](CO)N1C[C@H](C)[C@@H](CN(C)S(=O)(=O)c2ccc(Cl)cc2)Oc2ccc(NS(=O)(=O)c3ccccc3)cc2CC1=O,-27,1%,10µM*,3%,u,4.5µM*,u,-11%,u,40%
Cc1c(/C=N\NC(=O)C2COc3ccccc3O2)c2ccccc2n1C (centres undefined),3,11%,0.73µM*,-2%,0.92µM*,8.9µM*,5.8µM*,-13%,6.5µM*,-5%
Cn1c(=O)c2c(nc(SCC(=O)c3ccccc3F)n2C)n(C)c1=O,x,1%,x,x,x,x,x,x,x,x
OCC1(Cc2ccccc2)CCN(Cc2cnc(-c3ccc(Cl)cc3)nc2)CC1,-94*,6%,u,16µM*,23µM*,8.9µM*,-10%,u,0%,36%
COc1cc(OC)c2c(-c3ccccc3)cc(=O)oc2c1C(CC(=O)N1CCN(c2ccccc2)CC1)c1ccc(N(C)C)cc1 (centres undefined),-11,20%,u,-26%,u,-8%,x,x,x,x
COc1cccc(/C=N/Nc2ccc([N+](=O)[O-])cn2)c1O,-76*,x,3.3µM*,i,2.9µM*,0.79µM*,1.6µM*,u,u,23%
CCN(CC)c1ccc(/C=C/c2ccc3ccc(OC)cc3[n+]2CC)cc1,-83*,x,0.065µM*,-10%,0.18µM*,6.3µM*,2.9µM*,u,2.6µM*,25%
O=C(NCC1CCCCC1)c1nnc(C(=O)NCC2CCCCC2)c2c1[nH]c1ccccc12,x,7%,x,x,x,x,x,x,x,x
Oc1ccc(C[C@H]2CNC(=S)N2CC2CCCN2C[C@H](Cc2ccc(O)cc2)N2C[C@H](Cc3ccc(O)cc3)N(CC3CCCCC3)C2=S)cc1 (some centres undefined),0,x,7.3µM*,-23%,5.8µM*,10µM*,5.2µM*,12µM*,5.8µM*,u
COc1ccc(S(=O)(=O)N2CCN(CC(=O)c3ccc(O)c(O)c3)CC2)cc1,21,0%,u,-25%,u,-1%,x,x,x,x
CN(C)c1ccc(NC2=C(Cl)C(=O)c3ccccc3C2=O)cc1,-100*,14%,21µM*,5.6µM*,12µM*,5.6µM*,5.2µM*,12µM*,13µM*,u
O=C(COC(=O)CC(c1ccccc1)c1ccccc1)NCc1ccc(Cl)cc1,-71*,5%,-27%,-7%,-8%,11µM*,u,u,u,27%
OC[C@@H]1CN(Cc2ccncc2)C[C@H](n2cnc3c(NCc4ccncc4)ncnc32)O1,11,x,-11%,-22%,-20%,-3%,x,x,x,x
COCC(C)NS(=O)(=O)c1ccc(NC(=O)C(Cc2ccccc2)NC(N)=O)cc1 (centres undefined),52,1%,-11%,4%,-9%,4%,x,x,x,x
O=C(COc1ccc([N+](=O)[O-])cc1)N(Cc1ccccc1)Cc1ccccc1,-1,3%,u,6%,u,4%,x,x,x,x
CCn1nc(C)c(/C=C2\CCCC3=C2OC(N)=C(C#N)C3c2c(C)nn(CC)c2C)c1C (centres undefined),x,3%,x,x,x,x,x,x,x,x
